{"source": "PubChem BioAssay (EPA / NIEHS)", "note": "Inconclusive results are not listed. Activity calls are given as the source filed them. The calls were made as follows: active = hit-call score of the fitted dose curve at least 0.9, where 1 is the maximum; inconclusive = response in the unintended direction; inactive = score below 0.9.", "data": [{"molecular_target": "guinea pig Opioid, Kappa 1 Receptor (OpiateK), OPRK1 (gene 100135587) (UniProt P41144)", "sequence (P41144 whole entry, looked up)": "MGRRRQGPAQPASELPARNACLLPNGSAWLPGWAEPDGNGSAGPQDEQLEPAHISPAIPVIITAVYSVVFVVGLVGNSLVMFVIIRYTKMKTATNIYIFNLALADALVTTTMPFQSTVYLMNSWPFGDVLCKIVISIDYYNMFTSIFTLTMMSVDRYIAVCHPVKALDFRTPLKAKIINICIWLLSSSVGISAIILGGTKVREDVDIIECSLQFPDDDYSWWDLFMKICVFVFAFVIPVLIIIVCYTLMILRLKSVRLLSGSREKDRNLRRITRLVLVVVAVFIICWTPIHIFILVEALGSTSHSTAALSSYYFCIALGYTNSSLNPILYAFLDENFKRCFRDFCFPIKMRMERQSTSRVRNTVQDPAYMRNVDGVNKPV", "test": "NVS_GPCR_gOpiateK: NovaScreen (NVS) G Protein-Coupled Receptor Assay for guinea pig Opioid, Kappa 1 Receptor (OpiateK) (AID 2283252);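 also: active means reduced radioligand binding relative to DMSO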", "in_short": "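Radioligand competition binding using guinea pig cerebellum membrane fraction; 2 h exposure; filter radiodetection. Single concentration 25 uM (duplicate), follow-up concentration-response for actives.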", "values": [{"compound": "CC(C)[N+](C)(CCOC(=O)C1c2ccccc2Oc2ccccc21)C(C)C", "AC50": "11.1 µM (active)"}, {"compound": "COC(OC)(C(=O)c1ccccc1)c1ccccc1", "AC50": "13.6 µM (active)"}, {"compound": "CC1=CC=C(C(C)C)CC1", "outcome": "inactive"}, {"compound": "CCOC(=O)C1=NN(c2ccc(Cl)cc2Cl)C(C)(C(=O)OCC)C1", "note": "(centres undefined)", "AC50": "14.3 µM (active)"}]}, {"molecular_target": "human Adenosine A1 Receptor (AdoRA1), ADORA1 (gene 134) (UniProt P30542)", "sequence (P30542 whole entry, looked up)": "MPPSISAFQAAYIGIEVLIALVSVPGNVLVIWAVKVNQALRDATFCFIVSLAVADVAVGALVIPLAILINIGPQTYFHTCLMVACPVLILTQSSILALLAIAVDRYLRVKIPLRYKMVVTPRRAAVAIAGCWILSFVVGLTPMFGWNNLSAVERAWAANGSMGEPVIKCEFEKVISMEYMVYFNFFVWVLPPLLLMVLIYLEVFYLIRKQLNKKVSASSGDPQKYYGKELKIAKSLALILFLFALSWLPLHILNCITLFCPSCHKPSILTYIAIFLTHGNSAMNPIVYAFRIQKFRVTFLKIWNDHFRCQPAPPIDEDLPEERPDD", "test": "NVS_GPCR_hAdoRA1: NovaScreen (NVS) G Protein-Coupled Receptor Assay for human Adenosine A1 Receptor (AdoRA1) (AID 2283254)", "in_short": "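Each chemical is first tested twice at 25 uM, actives later in dilution series, against a radioligand bound to human cortex membranes; after 1 h, filter-retained counts are compared with DMSO controls, lower signal indicating displacement.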", "values": [{"compound": "CCCCCCCCCCCCCc1ccccc1", "outcome": "inactive"}, {"compound": "Nc1nc(N)nc(-c2ccccc2)n1", "AC50": "6.11 µM (active)"}, {"compound": "Oc1ccc(/C=C/c2cc(O)cc(O)c2)cc1", "outcome": "inactive"}]}, {"molecular_target": "human Adenosine A2a Receptor (AdoRA2a), ADORA2A (gene 135) (UniProt P29274)", "sequence (P29274 whole entry, looked up)": "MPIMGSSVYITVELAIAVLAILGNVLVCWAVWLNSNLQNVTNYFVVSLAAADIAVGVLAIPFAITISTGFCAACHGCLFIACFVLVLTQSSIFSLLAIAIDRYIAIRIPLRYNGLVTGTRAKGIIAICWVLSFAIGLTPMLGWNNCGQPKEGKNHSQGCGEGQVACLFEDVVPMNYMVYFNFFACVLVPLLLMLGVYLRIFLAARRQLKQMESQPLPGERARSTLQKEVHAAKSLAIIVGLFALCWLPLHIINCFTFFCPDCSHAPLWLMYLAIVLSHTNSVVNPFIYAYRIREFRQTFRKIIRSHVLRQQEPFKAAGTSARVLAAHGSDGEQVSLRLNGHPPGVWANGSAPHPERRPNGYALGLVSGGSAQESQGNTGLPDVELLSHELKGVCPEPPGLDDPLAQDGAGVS", "test": "NVS_GPCR_hAdoRA2a: NovaScreen (NVS) G Protein-Coupled Receptor Assay for human Adenosine A2a Receptor (AdoRA2a) (AID 2283256)", "in_short": "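Compounds screened in duplicate at 25 uM, with actives followed up in concentration series, for displacement of a radioligand from HEK293-derived receptor protein. Bound counts read by filter scintillation at 1.5 hours, DMSO as baseline.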", "values": [{"compound": "Cc1c[nH]c(=O)[nH]c1=O", "outcome": "inactive"}, {"compound": "Nc1nc(N)nc(-c2ccccc2)n1", "AC50": "3.01 µM (active)"}, {"compound": "Cn1ccnc1", "outcome": "inactive"}, {"compound": "Oc1ccc(/C=C/c2cc(O)cc(O)c2)cc1", "AC50": "17.9 µM (active)"}, {"compound": "c1ccc(-c2nc3ccccc3[nH]2)cc1", "outcome": "inactive"}]}, {"molecular_target": "D(1A) dopamine receptor (Homo sapiens) (UniProt P21728)", "sequence (P21728 whole entry, looked up)": "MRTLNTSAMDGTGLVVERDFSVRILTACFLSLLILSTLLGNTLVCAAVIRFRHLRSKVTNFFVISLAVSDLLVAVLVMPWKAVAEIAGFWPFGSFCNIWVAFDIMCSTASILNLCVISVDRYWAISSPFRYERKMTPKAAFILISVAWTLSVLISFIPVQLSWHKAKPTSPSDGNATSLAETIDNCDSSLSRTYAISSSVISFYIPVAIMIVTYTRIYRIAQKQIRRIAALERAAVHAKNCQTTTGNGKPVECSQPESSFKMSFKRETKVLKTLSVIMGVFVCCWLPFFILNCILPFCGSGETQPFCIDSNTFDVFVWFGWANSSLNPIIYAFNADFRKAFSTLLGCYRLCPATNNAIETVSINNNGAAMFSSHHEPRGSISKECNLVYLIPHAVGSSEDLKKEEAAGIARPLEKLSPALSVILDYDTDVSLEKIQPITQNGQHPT", "test": "NVS_GPCR_hDRD1: NovaScreen (NVS) G Protein-Coupled Receptor Assay for human Dopamine Receptor D1 (DRD1) (AID 2283269)", "in_short": "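Extracted HEK293 DRD1 is incubated 1 h with compound and a tritiated or iodinated radioligand, then filtered and counted. Screening runs 25 uM in duplicate with on-plate positive and negative controls.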", "values": [{"compound": "Cc1cc(C)c(C=O)c(C)c1", "outcome": "inactive"}, {"compound": "COC(=O)C=Cc1ccccc1", "outcome": "inactive"}, {"compound": "CCCCCCCCCCCCCc1ccccc1", "outcome": "inactive"}, {"compound": "CC(c1cc(C(C)(C)C)cc(C(C)(C)C)c1O)c1cc(C(C)(C)C)cc(C(C)(C)C)c1O", "outcome": "inactive"}, {"compound": "[Cl][Sc]([Cl])[Cl]", "outcome": "inactive"}, {"compound": "CCC(C)C(=O)OC", "note": "(centres undefined)", "AC50": "18.1 µM (active)"}, {"compound": "C=C(C)C(=O)OCCCCCCCCCCCC", "outcome": "inactive"}, {"compound": "CC/C=C\\C/C=C\\C/C=C\\CCCCCCCC(=O)OC", "AC50": "14 µM (active)"}, {"compound": "Oc1ccc(/C=C/c2cc(O)cc(O)c2)cc1", "AC50": "25 µM (active)"}, {"compound": "CC(C)CCOCc1ccccc1", "outcome": "inactive"}, {"compound": "Cc1cc(C)n(CO)n1", "outcome": "inactive"}]}, {"molecular_target": "Muscarinic acetylcholine receptor M2 (Homo sapiens) (UniProt P08172)", "sequence (P08172 whole entry, looked up)": "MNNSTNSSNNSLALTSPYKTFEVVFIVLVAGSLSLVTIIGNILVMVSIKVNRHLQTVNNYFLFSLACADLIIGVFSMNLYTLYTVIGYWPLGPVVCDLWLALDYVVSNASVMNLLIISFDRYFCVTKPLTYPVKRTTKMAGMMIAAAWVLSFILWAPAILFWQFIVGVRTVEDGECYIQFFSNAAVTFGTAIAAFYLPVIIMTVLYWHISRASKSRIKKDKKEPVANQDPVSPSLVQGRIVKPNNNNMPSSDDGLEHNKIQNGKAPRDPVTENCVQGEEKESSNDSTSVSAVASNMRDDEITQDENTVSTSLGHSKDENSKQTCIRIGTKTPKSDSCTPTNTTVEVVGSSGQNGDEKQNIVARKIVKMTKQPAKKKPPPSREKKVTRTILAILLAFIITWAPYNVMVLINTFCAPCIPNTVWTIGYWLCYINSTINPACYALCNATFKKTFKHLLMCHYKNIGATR", "test": "NVS_GPCR_hM2: NovaScreen (NVS) G Protein-Coupled Receptor Assay for human Muscarinic, M2 Receptor (AID 2283273)", "in_short": "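Radioligand competition binding, cell-free, receptor from CHO; 1 h incubation; scintillation detection. Primary testing at 25 uM in duplicate.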", "values": [{"compound": "CC(C)[N+](C)(CCOC(=O)C1c2ccccc2Oc2ccccc21)C(C)C", "AC50": "0.00229 µM (active)"}, {"compound": "Cc1c(O)cccc1O", "outcome": "inactive"}, {"compound": "CCCCCCCCC(CO)CCCCCC", "note": "(centres undefined)", "outcome": "inactive"}]}, {"molecular_target": "human Neurokinin, NK2 Receptor, TACR2 (gene 6865) (UniProt P21452)", "sequence (P21452 whole entry, looked up)": "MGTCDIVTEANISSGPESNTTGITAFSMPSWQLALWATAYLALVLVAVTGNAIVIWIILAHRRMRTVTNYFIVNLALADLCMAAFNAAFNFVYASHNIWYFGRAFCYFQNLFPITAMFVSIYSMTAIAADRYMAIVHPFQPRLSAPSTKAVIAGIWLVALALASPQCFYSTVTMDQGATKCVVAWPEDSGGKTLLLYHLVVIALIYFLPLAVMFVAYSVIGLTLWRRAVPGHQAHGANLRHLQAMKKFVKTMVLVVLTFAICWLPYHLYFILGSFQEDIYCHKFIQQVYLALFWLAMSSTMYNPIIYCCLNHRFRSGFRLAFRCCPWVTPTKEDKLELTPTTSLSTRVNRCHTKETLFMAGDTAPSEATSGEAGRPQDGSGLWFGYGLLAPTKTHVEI", "test": "NVS_GPCR_hNK2: NovaScreen (NVS) G Protein-Coupled Receptor Assay for human Neurokinin, NK2 Receptor (AID 2283278)", "in_short": "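Test chemicals displace a radioligand from receptor prepared from CHO cells in a cell-free format, read after 4 hours by scintillation counting on filters. Screening starts at 25 uM in duplicate, and active chemicals then go to concentration series.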", "values": [{"compound": "CC(C)[N+](C)(CCOC(=O)C1c2ccccc2Oc2ccccc21)C(C)C", "AC50": "17.7 µM (active)"}, {"compound": "[Cl][Sc]([Cl])[Cl]", "outcome": "inactive"}, {"compound": "CCOC(=O)/C=C\\C(=O)OCC", "outcome": "inactive"}, {"compound": "Oc1ccc(/C=C/c2cc(O)cc(O)c2)cc1", "AC50": "0.835 µM (active)"}, {"compound": "c1ccc2sc(SSN3CCOCC3)nc2c1", "AC50": "3.65 µM (active)"}]}, {"molecular_target": "human Thromboxane A2 Receptor (TXA2), TBXA2R (gene 6915) (UniProt P21731)", "sequence (P21731 whole entry, looked up)": "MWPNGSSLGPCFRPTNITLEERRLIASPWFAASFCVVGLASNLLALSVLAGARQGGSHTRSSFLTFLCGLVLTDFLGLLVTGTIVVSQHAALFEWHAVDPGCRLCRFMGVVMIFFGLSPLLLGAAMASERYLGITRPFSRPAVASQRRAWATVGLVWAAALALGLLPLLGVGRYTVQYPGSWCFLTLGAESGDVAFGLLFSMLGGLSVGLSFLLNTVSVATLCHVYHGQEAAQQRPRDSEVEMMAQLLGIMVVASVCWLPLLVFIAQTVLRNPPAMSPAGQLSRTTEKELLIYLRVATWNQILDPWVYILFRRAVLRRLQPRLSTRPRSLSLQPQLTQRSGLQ", "test": "NVS_GPCR_hTXA2: NovaScreen (NVS) G Protein-Coupled Receptor Assay for human Thromboxane A2 Receptor (TXA2) (AID 2283282)", "in_short": "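Human platelet-derived receptor preparation incubated with test chemical and radiolabelled ligand for 1 hour, cell-free. Bound label was separated by filtration and counted; displacement relative to DMSO controls gave activity, screened at 25 uM, then titrated.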", "values": [{"compound": "CC(C)=NNC(N)=S", "outcome": "inactive"}, {"compound": "CCCCCCC=O", "outcome": "inactive"}, {"compound": "Oc1c(Cl)cc(Cl)c(Cl)c1Cl", "outcome": "inactive"}, {"compound": "Clc1cccnc1", "outcome": "inactive"}, {"compound": "CCCCC1C(=O)N(c2ccccc2)N(c2ccccc2)C1=O", "outcome": "inactive"}, {"compound": "CC/C=C\\C/C=C\\C/C=C\\CCCCCCCC(=O)OC", "AC50": "2.66 µM (active)"}, {"compound": "CCOC(=O)/C=C\\C(=O)OCC", "outcome": "inactive"}, {"compound": "CCc1cccc(C)c1N(C(=O)CS(=O)(=O)O)C(C)COC", "note": "(centres undefined)", "outcome": "inactive"}, {"compound": "Fc1ccc(Br)cc1", "outcome": "inactive"}, {"compound": "Oc1ccc(/C=C/c2cc(O)cc(O)c2)cc1", "outcome": "inactive"}, {"compound": "CCOC(=O)C1=NN(c2ccc(Cl)cc2Cl)C(C)(C(=O)OCC)C1", "note": "(centres undefined)", "outcome": "inactive"}, {"compound": "CCC(C)c1ccccc1", "note": "(centres undefined)", "AC50": "2.46 µM (active)"}, {"compound": "c1ccc(-c2nc3ccccc3[nH]2)cc1", "AC50": "7.64 µM (active)"}]}]}
